High-throughput results from PubChem BioAssay.
Most compounds without a hit are left out; they make up all but 19% or so of the library.
TDP1 cell CPT = qHTS for Inhibitors of human tyrosyl-DNA phosphodiesterase 1 (TDP1): qHTS in cells in presence of CPT; chicken DT40 Tdp1-/-;hTDP1 cells + 20 nM CPT, ATP luminescence, 48 h; Potency, µM (doses to about 46.2 µM), hits mostly inhibitors; 420,000 tested, 12% active; note: nearly all actives have a fitted effect of over 55% in size
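Chicken DT40 Tdp1-/- cells complemented with human TDP1, 400 cells/well, exposed to compounds plus 20 nM camptothecin for at least 48 h at 37 C; viability read as ATP content by CellTiter-Glo luminescence.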
HT1080 IDH1KD tx = qHTS for induction of synthetic lethality in tumor cells producing 2HG: qHTS for the HT-1080-IDH1KD cell line | Potency, µM (highest dose often 46.1 µM), usual class: cytotoxic | HT-1080 IDH1 knockdown viability, ATP luminescence, 48 h | 360,000 tested, 2% active
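% activity derives from luminescence (CellTiter-Glo), normalised to DMSO and no-cell wells. HT-1080-IDH1KD cells, 750/well, had 48 h compound exposure at 37 °C.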
IL-1B inflam inh = qHTS for Inhibitors of Inflammasome Signaling: IL-1-beta AlphaLISA Primary Screen | THP-1 LPS/ATP IL-1B secretion, AlphaLISA, 16 h; hits give low values | activity change, % at 57.5 µM | 360,000 tested, 4.7% active | AID 743279, 2014; in the data active = activity change below about -50%; inconclusive = mostly about -30% to -49%
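Secreted IL-1B measured by AlphaLISA bead assay after 16 h compound exposure of THP-1 cells; compounds (final up to 57.5 uM) added 1 h before LPS (250 ng/mL) and ATP (1.25 mM) stimulation; lower signal means less secretion.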
TDP1 cell noCPT = qHTS for Inhibitors of human tyrosyl-DNA phosphodiesterase 1 (TDP1): qHTS in cells in absence of CPT; DT40 Tdp1-/- hTDP1 cells, no CPT, ATP luminescence, 48 h; Potency, µM (highest dose often 46.2 µM), usual class: inhibitors; 420,000 tested, 15% active; AID 686978, 2013; note: nearly all actives have a fitted effect of over 55% in size
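Growth of hTDP1-complemented DT40 Tdp1-knockout cells is measured by ATP luminescence after at least 48 hr compound exposure at 37 °C, with DMSO substituting for the 20 nM CPT used in the parallel screen.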
HT1080NT lethal = qHTS for induction of synthetic lethality in tumor cells producing 2HG: qHTS for the HT-1080-NT fibrosarcoma cell line. HT-1080-NT fibrosarcoma viability, CellTiter-Glo ATP luminescence, 48 h. Potency, µM (doses to about 46.1 µM), usual class: cytotoxic. 360,000 tested, 1.6% active;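 note: NT is the 2HG producing partner of a matched IDH1 knockdown line; nearly all actives have a fitted effect of over 55% in size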
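HT-1080-NT fibrosarcoma cells (2HG-overproducing), 750 cells/well in RPMI with 5% FBS, dosed after 2 h and incubated 48 h at 37C. CellTiter-Glo luminescence normalized to DMSO and no-cell wells; concentration-response curves fitted and classed.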
Numbers stand for hits; 0 = inactive; ? = inconclusive; - = not tested or not shown; ! = not confirmed by another sample; [ ] = another dose, or the depositor's remark. Unless noted, calls come from the whole dose curve; as a rule, active = well fitted curve in the direction sought with a large enough effect; inconclusive = small, poorly fitted or top-dose-only effect, or another doubt; inactive = no such curve, though single readings can be large; an effect the other way counts as inactive or inconclusive.

SMILES	TDP1 cell CPT	HT1080 IDH1KD tx	IL-1B inflam inh	TDP1 cell noCPT	HT1080NT lethal
COc1ccc(-c2cc(C3CCN(c4cc(Cl)nc(N)n4)CC3)[nH]n2)cc1	23µM	?	?	23µM	?
O=C(Cc1cc(=O)oc2cc(O)ccc12)NN=Cc1ccc(N(CCCl)CCCl)cc1	?	0	0	?	0
CN(C)CCn1cnc2ccccc21	0	0	0	0	0
Cc1ccc(CN2C3CCCC2CC(NC(=O)Nc2cccc(F)c2)C3)cc1 (centres undefined)	?	0	-69.7	14.6µM	?
COC(=O)C1=C(c2ccc(Cl)c(C(F)(F)F)c2)C[C@@H]2CC[C@H]1N2C(=O)NCCCOC(C)C	26µM	0	0	13µM	0
COc1ccc(Cn2c(N)c(C(=O)NCc3ccco3)c3nc4ccccc4nc32)cc1	?	0	?	?	0
C[C@]12CCC3C(CC[C@H]4C[C@@H](O)CC[C@]34C)C1C[C@@H](N)[C@@H]2O (some centres undefined)	0	0	0	0	0
COc1cccc(CNCCc2c[nH]c3ccccc23)c1	?	0	-78	?	0
Cc1ccc(N/N=C/C=C/c2ccco2)cc1	0	0	?	?	0
COc1ccc(NC(=O)CCc2nc(C3=CCN(Cc4cccc(Cl)c4)CC3)no2)c(OC)c1	5.8µM	-	-	18µM	-
COC(=O)C1=C(c2ccc3ccccc3c2)C[C@@H]2CC[C@H]1N2C(=O)NCc1ccc(C(F)(F)F)cc1	?	?	?	?	0
S=P(N1CCCCCC1)(N1CC1)N1CC1	3.3µM	0	0	4.1µM	0
Cc1ccc(Cn2cccc(C(=O)Nc3nc4ccc(C)cc4s3)c2=O)cc1	0	-	-	0	-
COC(=O)C1=C(c2cc3ccccc3s2)C[C@@H]2CC[C@H]1N2C(=O)N1CCOCC1	9.2µM	8.2µM	0	7.3µM	9.2µM
CC(C)c1ccc(Cc2cnc(NC(=O)c3ccc4c(c3)CC(c3ccccc3)OC4=O)s2)cc1 (centres undefined)	23.1µM	-	-	18.4µM	-
c1coc(CNCCc2c[nH]c3ccccc23)c1	0	0	0	0	0
Cc1cc(/C=C2\C(=O)NC(=O)N(c3ccc(Cl)cc3)C2=O)c(C)n1-c1cccc(C(=O)O)c1	0	0	0	0	0
CC/C(=N\NC(=O)c1ccccc1)c1c(O)n(C2CCCCC2)c(=O)[nH]c1=O	0	0	0	0	0
Fc1ccccc1CNCCc1c[nH]c2ccccc12	16µM	0	0	?	0
N=c1c[n+](C2CCCCC2)[n-]o1	0	0	0	0	0
Cc1nc2ccc(Cl)cn2c1P(=S)(N1CCOCC1)N1CCOCC1	15µM	0	0	?	0
COc1ccc(-c2nn(CCC#N)cc2C(=O)Nc2ccccc2Br)cc1	0	?	0	?	0
NCCc1cc(O)c(O)cc1O	5.2µM	0	0	3.7µM	0
Cc1ccc(Cn2cccc(C(=O)Nc3nnc(C)s3)c2=O)cc1	0	-	-	0	-
C[C@]12CCC(=O)C=C1C=CC1C2CC[C@@]2(C)C1CC[C@@H]2O (some centres undefined)	?	0	0	0	0
CCCCN(C)C(=O)c1oc2ccc(S(=O)(=O)N3CCCCCC3)cc2c1C	18.4µM	?	-67.6	?	?
COC(=O)C1=C(c2cc3ccccc3s2)C[C@@H]2CC[C@H]1N2C(=O)N1CCCC1	4.6µM	0	0	-	0
CC(CNC(=O)CCS(=O)(=O)c1ccc2c(c1)oc(=O)n2C)c1ccccc1 (centres undefined)	0	0	0	0	0
COC(=O)C1=C(c2cc3ccccc3o2)C[C@@H]2CC[C@H]1N2C(=O)N1CCCCC1	4.61µM	10.3µM	0	2.31µM	?
